The nature of experiment [1]: BSK_MyoF_SRB: Viability Assessment in the BioMAP Diversity Plus: MyoF Assay (AID 2284267).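 Further: total protein by SRB absorbance in parallel cultures as cytotoxicity measure; cells assessed 24 h after compound addition.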 Particulars: primary human lung fibroblasts. The method, boiled down: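 Lung fibroblast cultures, 24 h post-dose; fix 10% TCA, stain 0.1% SRB, read 560 nm. Signal = total protein as cytotoxicity measure; fitted relative to DMSO negative control.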
Read-out in experiment [2]: Matrix Metallopeptidase 1 (MMP1), MMP1 (gene 4312)
Put plainly: BSK_MyoF_MMP1: BioMAP Diversity Plus: MyoF Assay for Matrix Metallopeptidase 1 (MMP1) Biomarker Activity (AID 2284268). Particulars: primary human lung fibroblasts. The method, boiled down: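 MMP1 measured by ELISA 24 h after dosing primary human lung fibroblasts; cytotoxicity checked in parallel cultures by sulforhodamine B total-protein staining read at 560 nm.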

Read-out in experiment [3]: TIMP metallopeptidase inhibitor 1 (TIMP1), TIMP1 (gene 7076)
Put plainly: BSK_MyoF_TIMP1: BioMAP Diversity Plus: MyoF Assay for TIMP metallopeptidase inhibitor 1 (TIMP1) Biomarker Activity (AID 2284269). Particulars: primary human lung fibroblasts. An outline of the steps: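 ELISA read-out of TIMP-1 from primary human lung fibroblast cultures 24 h after compound dosing; gain of signal relative to DMSO vehicle baseline defines activity.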

Read-out in experiment [4]: Matrix Metallopeptidase 3 (MMP3), MMP3 (gene 4314)
Put plainly: BSK_BF4T_MMP3: BioMAP Diversity Plus: BF4T Assay for Matrix Metallopeptidase 3 (MMP3) Biomarker Activity (AID 2284271). Particulars: primary human bronchial epithelial cells with fibroblasts. The method, boiled down: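 MMP-3 level read by ELISA after 24 h chemical exposure of bronchial epithelial cell/dermal fibroblast co-cultures, fitted upward relative to DMSO. Parallel cultures stained with 0.1% SRB after TCA fixation gauge overt cytotoxicity.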

Read-out in experiment [5]: Plasminogen Activator Inhibitor-1 (PAI1), SERPINE1 (gene 5054)
Put plainly: BSK_BF4T_PAI1: BioMAP Diversity Plus: BF4T Assay for Plasminogen Activator Inhibitor-1 (PAI1) Biomarker Activity (AID 2284273). The settings on record: primary human bronchial epithelial cells with fibroblasts. The method, boiled down: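 PAI-1 levels quantified by ELISA 24 h post-dosing in bronchial epithelial cell plus dermal fibroblast cultures. Signal gain referenced to DMSO baseline. Sulforhodamine B total-protein staining of parallel wells checked cytotoxicity.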

A short description of experiment [6]: BSK_BF4T_SRB: Viability Assessment in the BioMAP Diversity Plus: BF4T Assay (AID 2284274). The settings on record: primary human bronchial epithelial cells with fibroblasts. The method, boiled down: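 Cytotoxicity measured as total protein: cells fixed with 10% TCA, stained with 0.1% SRB, read at 560 nm. Bronchial epithelial/dermal fibroblast co-culture, 24 h after dosing, with positive-direction fitting relative to DMSO.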

Read-out in experiment [7]: urokinase Plasminogen Activator (uPA), PLAU (gene 5328)
Put plainly: BSK_BF4T_uPA: BioMAP Diversity Plus: BF4T Assay for urokinase Plasminogen Activator (uPA) Biomarker Activity (AID 2284275). Particulars: primary human bronchial epithelial cells with fibroblasts. An outline of the steps: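 uPA levels measured by ELISA at 24 hours in BF4T cultures (bronchial epithelial cells plus dermal fibroblasts) and compared with DMSO; cytotoxicity tracked in parallel cultures by sulforhodamine B staining.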

Read-out in experiment [8]: Matrix Metallopeptidase 9 (MMP9), MMP9 (gene 4318)
Put plainly: BSK_BF4T_MMP9: BioMAP Diversity Plus: BF4T Assay for Matrix Metallopeptidase 9 (MMP9) Biomarker Activity (AID 2284276). Particulars: primary human bronchial epithelial cells with fibroblasts. An outline of the steps:
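MMP-9 levels were measured by ELISA after 24 h exposure of bronchial epithelial cell/dermal fibroblast co-cultures, with DMSO as baseline. Parallel cultures were stained with 0.1% SRB after TCA fixation, read at 560 nm, to flag overt cytotoxicity.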

Read-out in experiment [9]: Interleukin-8 (IL8), CXCL8 (gene 3576)
Put plainly: BSK_IMphg_IL8: BioMAP Diversity Plus: IMphg Assay for Interleukin-8 (IL8) Biomarker Activity (AID 2284277). Particulars: primary human endothelial cells with macrophages. An outline of the steps:
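IL-8 levels were measured by ELISA 24 h after dosing in primary human venular endothelial cell–macrophage cultures, referenced to DMSO; parallel SRB staining monitored overt cytotoxicity.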

Read-out in experiment [10]: Intercellular Adhesion Molecule 1 (ICAM1), ICAM1 (gene 3383)
Put plainly: BSK_BE3C_ICAM1: BioMAP Diversity Plus: BE3C Assay for Intercellular Adhesion Molecule 1 (ICAM1) Biomarker Activity (AID 2284278).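 Further: cell-surface ICAM-1 protein level quantified by ELISA.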 The settings on record: primary human bronchial epithelial cells. An outline of the steps: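 ELISA read-out of ICAM-1 on human lung bronchial epithelial primary cells, 24 h post-dosing; positive-direction curve fit, DMSO = baseline. SRB total-protein staining of parallel cultures flagged overt cytotoxicity.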

Read-out in experiment [11]: Interferon-inducible T-cell alpha chemoattractant (ITAC), CXCL11 (gene 6373)
Put plainly: BSK_BE3C_ITAC: BioMAP Diversity Plus: BE3C Assay for Interferon-inducible T-cell alpha chemoattractant (ITAC) Biomarker Activity (AID 2284279). The settings on record: primary human bronchial epithelial cells. An outline of the steps: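 ELISA read-out of I-TAC after 24 h chemical dosing of human lung primary bronchial epithelial cells; gain-of-signal fit vs DMSO baseline. Parallel SRB total-protein staining (0.1% SRB, 10% TCA fixation, 560 nm) assessed cytotoxicity.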

Read-out in experiment [12]: Interleukin-8 (IL8), CXCL8 (gene 3576)
Put plainly: BSK_BE3C_IL8: BioMAP Diversity Plus: BE3C Assay for Interleukin-8 (IL8) Biomarker Activity (AID 2284280). The settings on record: primary human bronchial epithelial cells. An outline of the steps: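 Primary human bronchial epithelial cells (BE3C system) were exposed to test chemical for 24 h, and IL-8 levels were then measured by ELISA. Activity was fitted in the positive (gain-of-signal) direction against a DMSO negative-control baseline.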

Read-out in experiment [13]: Epidermal growth factor receptor (EGFR), EGFR (gene 1956)
Put plainly: BSK_BE3C_EGFR: BioMAP Diversity Plus: BE3C Assay for Epidermal growth factor receptor (EGFR) Biomarker Activity (AID 2284281). Particulars: primary human bronchial epithelial cells. An outline of the steps: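 Human primary bronchial epithelial cells were exposed to compound for 24 h, and cell-surface EGFR was then quantified by ELISA. Activity was fitted in the positive direction against the DMSO vehicle baseline.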

Read-out in experiment [14]: KRT18 (gene 3875)
Put plainly: BSK_BE3C_Keratin818: BioMAP Diversity Plus: BE3C Assay for Keratin 818 Biomarker Activity (AID 2284282). Particulars: primary human bronchial epithelial cells. An outline of the steps:
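ELISA read-out of Keratin 8/18 in BE3C human bronchial epithelial cultures, 24 h post-dosing; positive-direction fit vs DMSO baseline.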

Read-out in experiment [15]: Matrix Metallopeptidase 9 (MMP9), MMP9 (gene 4318)
Put plainly: BSK_BE3C_MMP9: BioMAP Diversity Plus: BE3C Assay for Matrix Metallopeptidase 9 (MMP9) Biomarker Activity (AID 2284283). The settings on record: primary human bronchial epithelial cells. An outline of the steps:
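Cells were dosed, incubated 24 h, then assayed for MMP-9 by ELISA; activity was fitted upward against DMSO. The system used human lung primary bronchial epithelial cells, with SRB total-protein staining run alongside for cytotoxicity.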

Read-out in experiment [16]: Plasminogen activator inhibitor-1 (PAI1), SERPINE1 (gene 5054)
Put plainly: BSK_CASM3C_PAI1: BioMAP Diversity Plus: CASM3C Assay for Plasminogen activator inhibitor-1 (PAI1) Biomarker Activity (AID 2284284). Particulars: primary human coronary artery smooth muscle cells.

Read-out in experiment [17]: Monocyte Chemoattractant Protein-1 (MCP1), CCL2 (gene 6347)
Put plainly: BSK_hDFCGF_MCP1: BioMAP Diversity Plus: hDFCGF Assay for Monocyte Chemoattractant Protein-1 (MCP1) Biomarker Activity (AID 2284285). The settings on record: primary human foreskin fibroblasts. An outline of the steps:
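MCP-1 ELISA readout was taken 24 hours after dosing primary human dermal fibroblasts in the hDFCGF system, with DMSO as baseline. Parallel sulforhodamine B staining of total protein tracked overt cytotoxicity.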

Read-out in experiment [18]: Vascular cell adhesion molecule 1 (VCAM1), VCAM1 (gene 7412)
Put plainly: BSK_IMphg_VCAM1: BioMAP Diversity Plus: IMphg Assay for Vascular cell adhesion molecule 1 (VCAM1) Biomarker Activity (AID 2284286). Particulars: primary human endothelial cells with macrophages. The method, boiled down:
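ELISA read-out of VCAM-1 on venular endothelial cell/macrophage co-cultures at 24 h post-treatment, with DMSO as baseline and positive-direction fitting. Parallel sulforhodamine B total-protein staining (560 nm) served as the overt cytotoxicity measure.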

Read-out in experiment [19]: Tissue plasminogen activator (tPA), PLAT (gene 5327)
Put plainly: BSK_BF4T_tPA: BioMAP Diversity Plus: BF4T Assay for Tissue plasminogen activator (tPA) Biomarker Activity (AID 2284272). The settings on record: primary human bronchial epithelial cells with fibroblasts. The method, boiled down: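 tPA level quantified by ELISA at 24 h post-treatment in bronchial epithelial/dermal fibroblast co-cultures, gain of signal scored against DMSO baseline. Parallel cultures stained with 0.1% SRB (560 nm) to flag overt cytotoxicity.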

Several values for one entry are separate records, joined by “and”; a condition that tells them apart may be missing. Identical values can stand only once. A structure can be active in one record and inactive in another. Activity calls are given as the source filed them. How the source made its calls: active means hit-call score of the fitted dose curve at least 0.9, where 1 is the maximum; inactive means score below 0.9.

Results on 6 compounds are retold here after PubChem BioAssay (EPA / NIEHS).

As a reminder, the AC50 is the concentration at which the activity in the assay is half-maximal. Regarding `O=C(O)C(F)(F)C(F)(F)C(F)(F)C(F)(F)C(F)(F)C(F)(F)C(F)(F)C(F)(F)C(F)(F)C(F)(F)C(F)(F)C(F)(F)F`, the outcome in [1], in experiment [2], in [3], in [4], in experiment [5] and in experiment [6] was inactive. In addition, the result in experiment [7], in experiment [8], in [9], in [10], in experiment [11] and in experiment [12] was inactive. Moreover, the result in experiment [13], in [14], in experiment [15], in [16] and in [17] was inactive. Besides, the AC50 in experiment [18] is 15.2 µM (active) and 19.4 µM (active).

Consider `O=C(O)C(F)(F)C(F)(F)C(F)(F)C(F)(F)F`, for which the result in experiment [1], in [2], in experiment [3], in [4], in [19] and in experiment [5] was inactive. Further, the outcome in experiment [6], in [8], in experiment [9], in experiment [10], in [11] and in experiment [12] was inactive. The result in experiment [13], in experiment [14], in experiment [15], in experiment [16], in experiment [17] and in [18] was inactive.

Consider `OCC(F)(F)C(F)(F)C(F)(F)F`, for which the result in experiment [1], in experiment [2], in experiment [3], in [4], in experiment [19] and in experiment [5] was inactive. Besides, the result in experiment [6], in experiment [9], in experiment [10], in experiment [11], in experiment [12] and in experiment [13] was inactive. The result in experiment [14], in experiment [15], in experiment [16], in experiment [17] and in experiment [18] was inactive.

Consider `CCCCCCOC(=O)c1ccccc1O`, for which the outcome in experiment [10], in experiment [11], in experiment [12], in [13], in experiment [14] and in experiment [15] was inactive. For the same compound, in [16], the outcome was inactive. Further, the half-maximal activity concentration (AC50) in experiment [17] is 18.2 µM (active) and 22.9 µM (active).

Consider `O=C(O)C(F)(F)C(F)(F)F`, for which the result in [1], in experiment [2], in experiment [3], in experiment [4], in experiment [5] and in experiment [6] was inactive. Moreover, the outcome in experiment [9], in [10], in [11], in [12], in [13] and in [14] was inactive. The outcome in experiment [15], in experiment [16], in experiment [17] and in experiment [18] was inactive. The half-maximal activity concentration (AC50) in [12] was 26.1 µM (active).

Regarding `N=C(N)C(F)(F)C(F)(F)C(F)(F)C(F)(F)C(F)(F)C(F)(F)C(F)(F)F`, the result in experiment [1], in experiment [2], in experiment [3], in experiment [4], in experiment [5] and in [6] was inactive. For the same compound, the result in [9], in experiment [10], in [11], in experiment [12], in experiment [13] and in experiment [14] was inactive. For the same compound, the outcome in experiment [15], in experiment [16], in experiment [17] and in experiment [18] was inactive. The AC50 in experiment [4] was 33.6 µM (active); in experiment [9], 30 µM (active); in [12], 30 µM (active); in [17], 43.8 µM (active); in experiment [18], 41.4 µM (active).
